The results in this text go back to the OligoGym collection.
Further: reference of the scale not given here.

For one assay, the target named is PAFAH1B2. As to the kind of experiment: pooled miR-30 sensor sort-seq; sequence = guide strand. The following applies: shRNA.
TACCCAGACAACAATGACCTTA returned a sensor-assay potency score (higher = more potent) of -0.359.
On the same count and under the same terms, the same measure for ATTTAAACAACAATCTTCCTTG: 0.529; for TTGTGCTGAGACATCCATCGGT: 0.723.
The same measure, in the same setting: as for TGTGCTGAGACATCCATCGGTC, the figure is -0.024.
On the same count and under the same terms, as for TTCTTCTGCTGTATTTTCGTGG, the figure is -0.326; as for TAATATTCTCCAGTTCTCCATT, -1.1; as for TTGCTGCATTAACTGCACCATG, -1.37.
Sequence TTAGTCTCCACAAAACATGTCT gave a sensor-assay potency score (higher = more potent) of -0.124.
The same measure, in the same setting: as for TTCTGCTGTATTTTCGTGGTTA, the figure is 0.637.

The next assay deals with PAG1. The description is as above. The conditions noted are these: shRNA.
In the case of TTTTTTGTTTCTGTCCACCGAG, the sensor-assay potency score (higher = more potent) is -0.11.
The same measure, in the same setting: the same measure for TAAACTGTAGCATTAGCTCAAG: -0.488; for TAATATTTGAAAACTCTTGGGG: 0.247; for TTGCAAAATAATGACAACCAAC: -1.68.
Still for that read-out and setting: the same measure for TACATAATAGAACATATCCTAA: -0.651; for TTACTGATGAGTACATAGCTGA: -0.0368; for TTTTTGTTTCTGTCCACCGAGG: -1.07.
Same read-out and setting: as for TAAATTTCACATAACCTGCTAT, the figure is 0.485.
Consider TTGTTTTTGATAACTACCTTTC, for which the sensor-assay potency score (higher = more potent) is -0.868.
In turn, TTCTTGTGTAGTTATCTGCCTA came in with a sensor-assay potency score (higher = more potent) of -0.676.
Same read-out and setting: as for TTTTCTTTTCTATATAGCGTTT, the figure is -1.01; as for TTAAACTGTAGCATTAGCTCAA, 0.54.

For another assay, the target named is PALB2. The description is as above. The following applies: shRNA.
Sequence TTGAATAAATAATTTTTCGTGC showed a sensor-assay potency score (higher = more potent) of -0.674.
Same read-out and setting: the same measure for TATAGCTTTATTTACAAGGAGG: -1.15.
On the same count and under the same terms, as for TAACATAATATTCTGCAGGAAA, the figure is -1.13.
Same read-out and setting: the same measure for TTGTTCTAACATAATATTCTGC: -0.275; for TTTGCTACTGATTTCTTCCTGT: 0.661.
With TACATGGCTCTTTACAACCGGC, the sensor-assay potency score (higher = more potent) was -0.961.
TTCCTGTGTATCTTCTACCAGG yielded a sensor-assay potency score (higher = more potent) of -0.953.
For the sequence TAAATTTTTACTTGCATCCTTA, the sensor-assay potency score (higher = more potent) is 0.122.
The same measure, in the same setting: as for TTTGTATAGGTAATCCTCCTGG, the figure is 0.029; as for TTAGGAATGTATCAACACCTTT, -0.84.
Still for that read-out and setting: the same measure for TACAGCATCACACCCACGCTGA: -0.615; for TTCTTGAACTTGGTTGTCCTGT: 0.276.

In another assay the target is PALM2-AKAP2. Described as above. The conditions noted are these: shRNA.
TTGTCAATCATGCTTGCGCGTT returned a sensor-assay potency score (higher = more potent) of -1.12.
On the same count and under the same terms, as for TTCTAATGCAGTATTGTTCTTT, the figure is 0.398; as for TTTCTCATGCTCGTCATCCTCA, 0.127; as for TTGTTCTTTCTCATGCTCGTCA, 0.379.
The same measure, in the same setting: as for TTGATTTGCTTGTAACATGTTT, the figure is -0.674; as for TTAGTCAGTGGCTTGTCTGAGT, 0.113; as for TCTGGCAACATCATTATCCAGG, -0.478.
